# Assay results from PubChem BioAssay (NCI).
# The panel holds about 83,000 compounds, 20% with a hit somewhere; the sample as a whole holds those more often.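 Activity criterion: percent growth below 10, measured after cells in 96-well plates were exposed to a single compound concentration for 48 hours.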 Active and inactive are the calls of the source.
# Test system: HT29 colon
# Assay: NCI-60 one-dose screen, 48 h (100 = growth as untreated, 0 = no growth, -100 = all killed)
# Settings: 10 µM unless noted
# Method: Growth inhibition of the HT29 human tumor cell line is measured as a screen for anti-cancer activity. Cells are grown in 96 well plates and exposed to the test compound for 48 hours. Compounds are tested at a single concentration, which is 10^-5 M for most compounds. The reported endpoint is percent growth (GI% or GIPRCNT), where numbers from 0 - 100% represent growth inhibition, and numbers from -100% - 0 represent cell death. For example, a value of 40 represents 60% growth inhibition. A value of 0 means no net growth occurred over the course of the experiment. A value of -40 indicates 40% of cells at the beginning of the experiment died by the end of the experiment. A value of -100 means all cells are dead at the end of the experiment.
# NCI-60 Human Tumor Cell Lines Screen was performed using the standard one-dose NCI protocol, which is described in more detail at https://dtp.cancer.gov/discovery_development/nci-60/default.htm.
# Compounds with GIPRCNT values below 10 were considered active. Activity score was based on GIPRCNT using the following formula: […]
# Score is 0 for GIPRCNT values of 100 or above, 50 for GIPRCNT values of 0, and 100 for GIPRCNT values of -100.
row,Structure (SMILES),growth
1,Brc1ccc(SCN(CSc2ccc(Br)cc2)Cc2ccccc2)cc1,78.9% (inactive)
2,COc1ccc(/C=N/NC(=O)c2cnn(CC(O)Cc3ccccc3)c2N)cc1OC1CCCC1 (stereo not given),93.6% (inactive)
3,NC(=O)c1cc(I)ccc1NC(=O)COc1ccc(Cl)cc1Cl,85.1% (inactive)
4,O=C1Nc2ccc(Cl)cc2/C1=N/N=C(c1ccccc1)c1ccccc1,98.3% (inactive)
5,O=S(=O)(/N=C1C=C/C(=N\S(=O)(=O)c2ccccc2)c2ccccc2\1)c1ccccc1,118% (inactive)
6,COc1cc2nc(SCc3cc(OC)c(OC)c(OC)c3)n(-c3ccccc3OC)c(=O)c2cc1OC,66.6% (inactive)
7,Cc1cccc2c(=O)c3c(sc12)c(NCCNCCO)nc1ccccc13,-55.4% (active)
8,Cc1nc2cc(Nc3nc(Nc4ccc(F)cc4)nc(-c4cccs4)n3)ccc2n1Cc1ccccc1,20.5% (inactive)
9,CCOc1ccc(/C=N\N2CCCCCC2)cc1OCC,100% (inactive)
10,COc1ccc(OC)c(/C=C2\Oc3cc(O)ccc3C2=O)c1,100% (inactive)
11,Clc1ccc(Nc2nc(Nc3ccccc3)nc(Nc3ccc(-c4cc(-c5ccc(Cl)cc5)on4)cc3)n2)cc1,-2.96% (active)
12,Cn1c2c(cc(S(=O)(=O)c3ccccc3)c1=O)CCc1c-2cnn1-c1cccc(Cl)c1,91.3% (inactive)
13,CCSc1nnc2c3cc(Br)ccc3n(C)c2n1,104% (inactive)
14,Cn1c2c(cc(S(=O)(=O)c3ccccc3)c1=O)CCc1c-2cnn1-c1ccccc1Cl,104% (inactive)
15,O=C1c2ccccc2-c2cn(Cc3ccccc3)c3cccc(c23)C1c1cccnc1 (stereo not given),4.25% (active)
16,CCOC(=O)c1cn2c3c(cc(F)cc3c1=O)C(CC)c1ccccc1C2 (stereo not given),95.9% (inactive)
17,Cc1nc2cc(Nc3nc(NCCN)nc(Nc4ccc(F)cc4)n3)ccc2n1Cc1ccccc1,35.1% (inactive)
18,N#CC1=C(N)Oc2cc(N)ccc2C1c1ccc(F)cc1 (stereo not given),46.4% (inactive)
19,COc1cccc(Nc2nc(NCCO)c3ccccc3n2)c1,100% (inactive)
20,O=C1c2c(c3c4cc(Br)ccc4[nH]c3c3ccc4ccccc4c23)C(=O)N1O,30% (inactive)

row,Structure (SMILES),growth
1,CN1CCc2c(Sc3ccc(C(=O)NO)cc3)c3ccccc3n2C1,48.9% (inactive)
2,Cc1nn2c(-c3nc4ccc(Cl)cc4[nH]3)c(-c3ccc(F)cc3)nc2s1,94.4% (inactive)
3,COc1cc(C2CC(=O)Nc3c2ccc2ccccc32)cc(Br)c1OC (stereo not given),-6.29% (active)
4,O=C1c2ccccc2-c2nnc(-c3ccc(Br)cc3)cc21,82.5% (inactive)
5,O=C(Nc1ccc(F)cc1)c1ccc(C(=O)Nc2ccc(F)cc2)cc1,97.7% (inactive)
6,Cc1ccc(S(=O)(=O)N2CCc3ccc(O)c4c3C2CCc2ccccc2-4)cc1 (stereo not given),100% (inactive)
7,COc1cc(C(F)(F)F)ccc1-c1cc(-c2ccc(F)cc2)n[nH]1,92.5% (inactive)
8,COc1ccc(C2OCC(C)(C)CO2)cc1OC,109% (inactive)
9,CC(=O)N(CC(O)CO)c1c(I)c(C(=O)NCCO)c(I)c(C(=O)NCC(O)CO)c1I (stereo not given),99.9% (inactive)
10,CN1CCc2c(c3ccccc3c3ccccc23)C1,37.7% (inactive)
11,c1ccc2c(c1)oc1cc3c(cc12)nnc1cccn13,103% (inactive)
12,c1ccc2cc(-c3n(Cc4ccc5ccccc5n4)c4ccccc4[n+]3Cc3ccc4ccccc4n3)ccc2c1,-31.7% (active)
13,COc1nc2c(cc1S(=O)(=O)c1ccccc1)CCc1c-2cnn1-c1ccccc1Cl,36.9% (inactive)
14,Clc1ccc2c(c1)C[C@H]1C[C@@H](c3cccs3)N2O1,111% (inactive)
15,COc1ccc2nc(-n3nc(C)cc3C)c(-n3nc(C)cc3C)nc2c1,100% (inactive)
16,COc1cc(-c2nc(Nc3nc4ccccc4[nH]3)nc(N)c2C#N)cc(OC)c1OC,32% (inactive)
17,Cn1c2ccccc2c2nn(Cc3ccccc3)c(=O)nc21,112% (inactive)
18,COC(=O)CCC(=O)c1ccccc1,105% (inactive)
19,O=C1C=CC(=O)N1CCCCCCCCCCN1C(=O)C=CC1=O,63.2% (inactive)
20,COc1ccccc1/C=C/C(=O)/C=C/c1ccccc1O,-41.8% (active)
